IL-1B inflam inh: qHTS for Inhibitors of Inflammasome Signaling: IL-1-beta AlphaLISA Primary Screen. THP-1 LPS/ATP IL-1B secretion, AlphaLISA, 16 h; hits give low values. activity change, % at 57.5 µM. hit rate 4.7% among 360,000; in the data active = activity change below about -50%; inconclusive = mostly about -30% to -49%
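Secreted IL-1B measured by AlphaLISA bead assay after 16 h compound exposure of THP-1 cells; compounds (final up to 57.5 uM) added 1 h before LPS (250 ng/mL) and ATP (1.25 mM) stimulation; lower signal means less secretion.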
TDP1 cell CPT: qHTS for Inhibitors of human tyrosyl-DNA phosphodiesterase 1 (TDP1): qHTS in cells in presence of CPT; chicken DT40 Tdp1-/-;hTDP1 cells + 20 nM CPT, ATP luminescence, 48 h; Potency, µM (series often up to 46.2 µM), usual class: inhibitors; hit rate 12% among 420,000; AID 686979, 2013; note: nearly all actives have a fitted effect of over 55% in size
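Chicken DT40 Tdp1-/- cells stably complemented with human TDP1 were seeded at 400 cells/well in medium containing 20 nM camptothecin, exposed to pin-transferred compounds, and grown at 37 °C for at least 48 hr. Viability was read as ATP luminescence.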
HT1080 IDH1KD tx: qHTS for induction of synthetic lethality in tumor cells producing 2HG: qHTS for the HT-1080-IDH1KD cell line | Potency, µM (highest dose often 46.1 µM), actives largely listed as cytotoxic | hit rate 2% among 360,000 | AID 686971, 2013 | HT-1080 IDH1 knockdown viability, ATP luminescence, 48 h
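Knockdown cells (IDH1KD HT-1080) received compounds 2 h after plating at 750 cells/well and were kept 48 h at 37 °C in 5% FBS RPMI. A CellTiter-Glo luminescence read gave % activity for curve fitting.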
HT1080-NT tox: qHTS for induction of synthetic lethality in tumor cells producing 2HG: qHTS for the HT-1080-NT fibrosarcoma cell line; HT-1080-NT fibrosarcoma viability, CellTiter-Glo ATP luminescence, 48 h; Potency, µM (highest dose often 46.1 µM), usual class: cytotoxic; hit rate 1.6% among 360,000; AID 686970, 2013;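 note: NT is the 2HG producing partner of a matched IDH1 knockdown line; nearly all actives have a fitted effect of over 55% in size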
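Compounds were tested in concentration-response format on HT-1080-NT cells for 48 hours at 37 degrees C. Cell viability came from CellTiter-Glo luminescence; curves were classified by r2, response magnitude and activity.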
DT40 TDP1 no CPT: qHTS for Inhibitors of human tyrosyl-DNA phosphodiesterase 1 (TDP1): qHTS in cells in absence of CPT; DT40 Tdp1-/- hTDP1 cells, no CPT, ATP luminescence, 48 h; Potency, µM (top dose mostly 46.2 µM), usual class: inhibitors; hit rate 15% among 420,000; note: nearly all actives have a fitted effect of over 55% in size
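Chicken DT40 Tdp1-/- cells complemented with human TDP1, screened without camptothecin (DMSO vehicle only), 400 cells/well. Compounds pin-transferred, cells incubated at 37 °C for at least 48 hr. Growth read as ATP-dependent luminescence (CellTiter-Glo, 30 min at RT).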
Each line names hits and unclear results; the compound was inactive in the other large screens. Shown are actives, neighbours in structure and some others; about 19% of the full set was active somewhere. Unless noted, calls come from the whole dose curve; as a rule, active = well fitted curve in the direction sought with a large enough effect; inconclusive = small, poorly fitted or top-dose-only effect, or another doubt; inactive = no such curve, though single readings can be large; an effect the other way counts as inactive or inconclusive.

Cc1ccccc1OCC(O)CN(Cc1ccccc1O)C1CCCCC1 (configuration not stated)	IL-1B inflam inh -66, TDP1 cell CPT 16µM, HT1080 IDH1KD tx inconclusive, HT1080-NT tox inconclusive, DT40 TDP1 no CPT 13µM
COc1ccc(Br)cc1/C=N/NC(=O)C[n+]1ccccc1	TDP1 cell CPT 18µM, DT40 TDP1 no CPT 13µM
Cc1ccc(S(=O)(=O)N2CCN(c3cc4c(cc3[N+](=O)[O-])n(C)c(=O)n4C)CC2)cc1	TDP1 cell CPT inconclusive, DT40 TDP1 no CPT 16µM
CCSc1nnc(NC(=O)c2ccc3ccccc3n2)s1	TDP1 cell CPT 18µM, DT40 TDP1 no CPT inconclusive
CC(=O)NNc1nc(-c2ccccc2)cs1	TDP1 cell CPT 21µM, DT40 TDP1 no CPT inconclusive
Cc1nc([N+](=O)[O-])cn1-c1nc2ccccn2c1[N+](=O)[O-]	none
CCN1C(C(=O)c2ccccc2)=C(OC(=O)c2ccccc2OC)c2ccccc2S1(=O)=O	TDP1 cell CPT 4.6µM, DT40 TDP1 no CPT 3.3µM (no result: IL-1B inflam inh, HT1080 IDH1KD tx, HT1080-NT tox)
N#Cc1cccc(-c2nc3cnc(N4CCOCC4)nc3n(C3CC3)c2=O)c1	none (no result: IL-1B inflam inh, HT1080 IDH1KD tx, HT1080-NT tox)
CC(=O)Nc1ccc(/C=C/c2ccccn2)cc1	none (no result: IL-1B inflam inh, HT1080 IDH1KD tx, HT1080-NT tox)
COc1ccc(CCNC(=O)C(=O)NCc2ccccc2)cc1OC	TDP1 cell CPT 5.2µM, HT1080 IDH1KD tx 21µM, HT1080-NT tox 16µM, DT40 TDP1 no CPT 5.2µM
Cc1nn(C)c2c1c(-c1ccccc1)cc(=O)n2Cc1ccc(F)cc1Cl	DT40 TDP1 no CPT inconclusive (no result: IL-1B inflam inh, HT1080 IDH1KD tx, HT1080-NT tox)
C/C(=N\Nc1nc2c(s1)CCCC2)c1ccccc1	TDP1 cell CPT 16µM, HT1080 IDH1KD tx inconclusive, HT1080-NT tox inconclusive, DT40 TDP1 no CPT 15µM
CCOc1ccc(OCCC(=O)Nc2ccccc2C(=O)NC2CC2)cc1	none
CCC(=O)Nc1cc(C(=O)OC(C(=O)c2ccc(C)c(C)c2)c2ccccc2)ccc1C (configuration not stated)	IL-1B inflam inh -58.5, TDP1 cell CPT 18.4µM, DT40 TDP1 no CPT inconclusive
COc1ccc(C(=O)N2CCN(C3CCC(c4ccccc4)CC3)CC2)cc1OC (configuration not stated)	TDP1 cell CPT 21µM, DT40 TDP1 no CPT 15µM
Cc1cccc(NS(=O)(=O)c2ccc(C)c(C(=O)NCC(c3ccco3)N3CCCCC3)c2)c1 (configuration not stated)	TDP1 cell CPT 20.6µM, DT40 TDP1 no CPT 18.4µM
CC(=O)c1ccc(-c2cnc3c(NC=O)cc(-c4ccc(C(=O)N5CCOCC5)cc4)cn23)cc1	TDP1 cell CPT 16µM, HT1080 IDH1KD tx inconclusive, HT1080-NT tox inconclusive, DT40 TDP1 no CPT 21µM
COc1ccc(NC(=O)CN(C)C(=O)c2ccc3[nH]c4c(c3c2)CC(C)CC4)cc1 (configuration not stated)	IL-1B inflam inh inconclusive, DT40 TDP1 no CPT 23µM
CC(=O)Nc1cccc(NC(=O)Cc2cccs2)c1	none
CC(=O)Nc1ccc(S(=O)(=O)Nc2ccc(S(=O)(=O)Nc3nccs3)cc2)cc1	TDP1 cell CPT inconclusive, HT1080-NT tox inconclusive
Cc1ccccc1C(=O)Nc1ccnn1C1CCN(Cc2cnn(C(C)C)c2)CC1	none
CCOc1ccccc1N1CCN(c2nc3ccccc3nc2C(C#N)C(=O)OC)CC1 (configuration not stated)	TDP1 cell CPT 23µM, DT40 TDP1 no CPT 15µM
CCCN(C)C[C@@H]1OCc2cnnn2CCCC(=O)N([C@H](C)CO)C[C@H]1C	none
Cc1cccc(C)c1NC(=O)C(c1ccccc1)n1c(=O)c(-c2ccccc2)nc2ccccc21 (configuration not stated)	TDP1 cell CPT inconclusive, DT40 TDP1 no CPT 16µM
Cc1ccc(OCC(O)CN2CCc3ccccc3C2)c(C)c1 (configuration not stated)	TDP1 cell CPT 26µM, DT40 TDP1 no CPT inconclusive
COc1cc(Br)cc(-c2nc3c(c(=O)[nH]c(=O)n3Cc3ccccc3)n2C)c1O	TDP1 cell CPT 16µM, DT40 TDP1 no CPT 23µM
Cc1ccc(OCc2nc3ccccc3n2C(C(=O)Nc2c(C)cccc2C)C2CC2)cc1 (configuration not stated)	TDP1 cell CPT inconclusive, HT1080 IDH1KD tx inconclusive, HT1080-NT tox inconclusive, DT40 TDP1 no CPT inconclusive
Cc1ccc(NC(=O)c2ccc3c(c2)NC(=O)CS3)nc1	none
Cc1oc(-c2ccc3c(c2)OCCO3)cc1C(=O)NC(CCC(=O)O)C(=O)O (configuration not stated)	none
COc1ccc(NC(=O)C2CCCN(S(=O)(=O)c3ccc4c(c3)CCCN4C(C)=O)C2)cc1Cl (configuration not stated)	TDP1 cell CPT 21µM, DT40 TDP1 no CPT inconclusive
COc1cccc(NC(=O)CCC2CCN(C(=O)c3sccc3C)CC2)c1	TDP1 cell CPT 21µM, DT40 TDP1 no CPT 21µM
O=C(O)C(Cc1c[nH]c2ccccc12)N1Cc2ccccc2C1=O (configuration not stated)	none
N#Cc1c(NC(=O)c2cc(C3CC3)on2)sc2c1CCC2	TDP1 cell CPT 10µM, HT1080 IDH1KD tx inconclusive, HT1080-NT tox inconclusive, DT40 TDP1 no CPT 12µM
COc1cccc(NC(=S)NNC(=O)C(C)n2nc(C)c([N+](=O)[O-])c2C)c1 (configuration not stated)	none
CC1(C)NC(=O)N(CC(=O)N2CCN(S(=O)(=O)c3cc(Cl)ccc3Cl)CC2)C1=O	none
CC1=CC(c2ccccc2)n2nnnc2N1 (configuration not stated)	none
OC(Cc1ccc2ccccc2n1)c1c(Cl)cccc1Cl (configuration not stated)	none (no result: IL-1B inflam inh, HT1080 IDH1KD tx, HT1080-NT tox)
COC(=O)c1ccc(C(=O)OC)c(NC(=O)CN2CCN(c3ccccc3)CC2)c1	TDP1 cell CPT inconclusive
O=C(/C=C/c1ccccc1[N+](=O)[O-])N1CCN(c2ccccc2F)CC1	TDP1 cell CPT inconclusive
CCNC(=O)c1ccccc1-c1nc(-c2ccccc2OC)no1	DT40 TDP1 no CPT inconclusive
NC(=O)C1C2C=CC(C2)C1c1ccccc1 (configuration not stated)	none
COc1ccc2[nH]c(=O)c(C(c3nnnn3CC3CCCO3)N3CCCCC3)cc2c1 (configuration not stated)	none
COc1ccc(S(=O)(=O)Nc2ccccc2)cc1OC	none
CC(=O)N1c2ccc(S(=O)(=O)NCC3CCC(C(=O)Nc4ccc(C)c(C)c4)CC3)cc2CC1C (configuration not stated)	TDP1 cell CPT 16µM, DT40 TDP1 no CPT 23µM (no result: IL-1B inflam inh, HT1080 IDH1KD tx, HT1080-NT tox)
CC(=O)Nc1ccc(S(=O)(=O)N(C)CC(=O)OCC(=O)N(C)c2ccccc2)cc1	none
